The whole screen tested about 380,000 compounds, of which about 170 (0.045%) were called active. The call rests on the fitted dose curve; in most records, active means well fitted inhibition curve with a large enough effect; inconclusive means small, poorly fitted or top-dose-only effect; inactive means no such curve, though single readings can be large or run the other way. What follows is part of a selection rich in actives, with near analogues and random picks from the rest. Where a call stands in place of a potency, no number is given.
The compounds below were run against Phosphoglycerate kinase, glycosomal (Trypanosoma brucei brucei) (UniProt P07378) (assay: qHTS Assay to Find Inhibitors of Phosphoglycerate Kinase). Settings: PGK/GAPDH coupled, Kinase-Glo luminescence, 60 min; series mostly up to 57.5 µM.
Description: Several species of the Trypanosomatidae family of parasitic protozoans cause a spectrum of diseases throughout the tropical and subtropical world. Sleeping sickness, caused by two subspecies of Trypanosoma brucei, is endemic to areas of sub-Saharan Africa, while Chagas disease, a manifestation of Trypanosoma cruzi infection, is prevalent throughout Central and South America. In addition, many species of Leishmania are responsible for a range of cutaneous and visceral diseases, causing ulcers, destructive lesions and kalaazar, a lethal infection of the viscera. Collectively, these organisms infect 30 million people worldwide (~500 million live in endemic areas), and account for ~130,000 deaths annually. Given their debilitating and prevalent nature, trypanosomatid parasites impose a heavy medical, economic and social burden on entire populations, primarily in the developing world. The problem is further exacerbated by the fact that existing treatments have progressed little in the past 50 years, and current drugs show high toxicity and poor efficacy. […] Blood-stream stages of T. brucei are entirely dependent on glycolysis as a source of ATP, and the tricarboxylic acid cycle and oxidative phosphorylation are both repressed. Glycolysis in axenically cultured T. cruzi, representing the intracellular pathogenic stage, is also essential for these parasites. […] Previous studies have shown that the glycolytic enzyme, phosphoglycerate kinase (PGK), is a viable target for drugs to kill these parasites. […] NIH Molecular Libraries Probe Production Network [MLPCN] NIH Chemical Genomics Center [NCGC] MLPCN Grant: R03 MH093212 PI Name: Malcolm Walkinshaw, University of Edinburgh
3ul of substrate/PGK buffer (columns 1,2,5-48) are dispensed into Greiner white solid bottom 1536-well assay plates; columns 3-4 receive only TEA buffer as 0x PGK controls. Compounds are then transferred via Kalypsys pin tool equipped with 1536-pin array (10nl slotted pins, V&P Scientific, San Diego, CA). Following addition of compound, 1ul of GAPDH (100nM final concentration, all columns) is added to initiate the reaction (this upstream coupling enzyme is necessary for in-well production of PGK substrate, 1,3-bisphosphoglycerate (1,3-BPG), which is unstable and not commercially available). The plates are then incubated at room temperature for 60 minutes. Kinase-Glo Plus reagent is added (2ul) and plates incubated for 10 minutes, before being transferred to a ViewLux high-throughput CCD imager (PerkinElmer) wherein single end-point measurements of luminescence are acquired using a clear filter. All reagents are diluted in an assay buffer consisting of 100mM TEA (pH 7.6), 5mM MgCl2 and 0.01% Tween-20.
Further: nearly all actives have a fitted effect of over 60% in size.
Potency means the concentration at half of the fitted maximal effect.

Chain of Phosphoglycerate kinase, glycosomal (Trypanosoma brucei brucei) (P07378 whole entry, looked up): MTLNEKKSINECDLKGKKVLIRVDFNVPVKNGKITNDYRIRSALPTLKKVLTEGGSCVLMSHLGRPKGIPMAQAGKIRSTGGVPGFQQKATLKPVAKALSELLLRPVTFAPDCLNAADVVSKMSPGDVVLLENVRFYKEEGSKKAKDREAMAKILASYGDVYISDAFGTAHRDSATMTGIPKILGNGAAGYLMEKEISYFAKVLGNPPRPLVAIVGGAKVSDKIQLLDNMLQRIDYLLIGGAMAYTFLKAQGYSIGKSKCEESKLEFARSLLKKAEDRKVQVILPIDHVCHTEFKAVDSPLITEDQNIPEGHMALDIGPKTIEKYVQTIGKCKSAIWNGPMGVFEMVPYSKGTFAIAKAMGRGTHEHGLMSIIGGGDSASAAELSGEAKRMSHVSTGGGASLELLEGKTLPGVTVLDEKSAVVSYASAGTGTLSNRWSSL

Compound | Potency
COc1cccc(N2C(=O)NC(=O)/C(=C\c3ccc([N+](=O)[O-])s3)C2=O)c1 | inactive
N[C@@H](Cc1c[nH]c2ccccc12)c1nnc(SCc2c(F)cccc2Cl)o1 | inactive
O=C1NC(=O)N(Cc2ccco2)C(=O)/C1=C\c1ccc(-c2ccc(F)cc2)o1 | inactive
COc1ccc(N2C(=O)/C(=C/c3ccco3)C(=O)NC2=S)cc1 | 12.6 µM (active)
c1ccc(C2NCc3ccccc3-n3cccc32)cc1 (stereo not given) | inactive

Reference: PubChem BioAssay AID602233 (National Center for Advancing Translational Sciences (NCATS), 2012)
